# Test results taken from PubChem BioAssay (Tox21).
# Values without a mark were called inactive. Inconclusive results are not listed. A call without a number means that no potency is given here. Active and inactive are the calls of the source. Unless noted, calls follow the shape of the full dose curve.
# Key:
# [1] = Nuclear factor erythroid 2-related factor 2/antioxidant responsive element (Nrf2/ARE) small molecule agonists: qHTS cell viability counter screen in human keratinocytes (AID 1919968; active = well fitted curve in the direction sought with a large enough effect in the repeat runs; an effect the other way counts as inactive or inconclusive; also: nearly all actives have a fitted effect of over 55% in size)
# Summary of the method: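 KeratinoSens cells (HaCaT keratinocytes stably carrying an ARE-luciferase reporter) were seeded at 1,500 cells/well and rested 5 h at 37 C/5% CO2. They were then exposed to compounds in DMSO for 23 h. Viability was read by CellTiter-Fluor fluorescence after 1 h.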
# [2] = Nuclear factor erythroid 2-related factor 2/antioxidant responsive element (Nrf2/ARE) small molecule agonists: luciferase reporter gene qHTS assay in human keratinocytes (AID 1919969); also: nearly all actives have a fitted effect of over 35% in size; also: potency is read from the fitted curve at half-maximal effect
# [3] = target: Gonadotropin-releasing hormone receptor (Homo sapiens) (UniProt P30968); test: Human gonadotropin-releasing hormone receptor (GnRHR) small molecule agonists, calcium flux assay in GnRHR-HEK293 cells (AID 1920063); also: nearly all actives have a fitted effect of over 35% in size
# Sequence of Gonadotropin-releasing hormone receptor (Homo sapiens) (P30968 whole entry, looked up): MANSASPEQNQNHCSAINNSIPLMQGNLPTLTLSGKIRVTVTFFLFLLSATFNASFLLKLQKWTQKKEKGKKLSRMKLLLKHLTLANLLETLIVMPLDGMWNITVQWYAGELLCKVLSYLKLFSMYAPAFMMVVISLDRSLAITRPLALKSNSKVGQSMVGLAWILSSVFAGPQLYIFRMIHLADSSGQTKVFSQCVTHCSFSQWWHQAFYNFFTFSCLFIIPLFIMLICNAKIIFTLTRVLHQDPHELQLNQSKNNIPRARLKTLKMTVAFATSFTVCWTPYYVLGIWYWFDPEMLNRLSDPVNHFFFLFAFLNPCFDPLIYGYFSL
# Summary of the method: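 HEK293 cells stably expressing human GnRHR were plated 18 h at 37 °C, loaded with calcium dye 1 h at 37 °C, then given compound in agonist mode; fluorescence (Ex/Em 480/540) read kinetically for 3 min at 1 s intervals.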
# [4] = target: KiSS-1 receptor (Homo sapiens) (UniProt Q969F8); test: Human kisspeptin (KISS1R) small molecule agonists, calcium flux assay in KISS1R-HEK293 cells (AID 1920064; active = well fitted curve in the direction sought with a large enough effect in the repeat runs; an effect the other way counts as inactive or inconclusive)
# Sequence of KiSS-1 receptor (Homo sapiens) (Q969F8 whole entry, looked up): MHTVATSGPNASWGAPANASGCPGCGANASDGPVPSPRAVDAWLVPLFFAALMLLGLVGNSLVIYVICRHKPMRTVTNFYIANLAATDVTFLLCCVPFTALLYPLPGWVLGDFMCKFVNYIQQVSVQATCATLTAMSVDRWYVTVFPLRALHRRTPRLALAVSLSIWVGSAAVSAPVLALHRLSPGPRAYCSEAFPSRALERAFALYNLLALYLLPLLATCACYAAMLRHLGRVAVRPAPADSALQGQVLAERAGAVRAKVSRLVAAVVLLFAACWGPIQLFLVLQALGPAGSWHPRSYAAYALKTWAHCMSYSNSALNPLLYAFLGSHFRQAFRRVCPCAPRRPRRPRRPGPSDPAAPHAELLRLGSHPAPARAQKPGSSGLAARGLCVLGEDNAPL
# Summary of the method: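 HEK293 cells stably expressing human KISS1R were plated 18 h at 37 °C, loaded with calcium dye for 1 h at 37 °C, then given compound by pin tool. Fluorescence (Ex/Em 480/540) was read kinetically for 3 min.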
# [5] = G protein-coupled receptor (GPCR) small molecule agonists, calcium flux assay: HEK293 wild type cell line counter screen (AID 1920065)
# Summary of the method: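 Cells were plated and cultured 18 h at 37 C/5% CO2, then loaded with calcium dye for 1 h at 37 C. Compounds in DMSO were pin-transferred in agonist mode, and fluorescence (Ex/Em 480/540) was read kinetically for 3 min at 1 s intervals.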
# [6] = p53 small molecule agonists, cell-based qHTS assay with human liver microsomes (AID 1963577);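 also: p53 response element beta-lactamase reporter cells with liver microsomes plus NADPH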
# Summary of the method: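 p53RE-bla cells; 5 h settle, 37 C/5% CO2; cpd + HLM 0.5 mg/mL + NADPH 0.5 mg/mL (final); 16 h 37 C; LiveBLAzer 2 h RT dark; fluorescence readout.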
# [7] = p53 small molecule agonists, cell-based qHTS assay with rat liver microsomes (AID 1963578)
# Summary of the method: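 Rat liver microsome activation: microsomes 0.5 mg/mL, NADPH 0.5 mg/mL final; p53RE-bla cells, 16 h 37 C; LiveBLAzer readout, 2 h RT dark.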
# [8] = p53 small molecule agonists, cell-based qHTS assay with human liver microsomes: qHTS cell viability counter screen (AID 1963579); also: nearly all actives have a fitted effect of over 45% in size; also: potency is read from the fitted curve at half-maximal effect
# Summary of the method: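 Luminescent CellTiter-Glo read-out, 30 min at room temperature, gauged cytotoxicity in p53RE-bla cells exposed 16 h at 37 C to DMSO-dissolved compounds with metabolic activation by human liver microsomes and NADPH, each 0.5 mg/mL final.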
# [9] = p53 small molecule agonists, cell-based qHTS assay: qHTS cell viability counter screen (AID 1963581); also: nearly all actives have a fitted effect of over 45% in size
# Summary of the method: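 p53RE-bla HCT-116 cells were exposed to compounds for 16 h at 37 C; after the beta-lactamase FRET read in the same wells, CellTiter-Glo was added and luminescence (intracellular ATP) read after 30 min at room temperature.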
# [10] = p53 small molecule agonists, cell-based qHTS assay (AID 1963582; active = well fitted activation curve with a large enough effect in the signal ratio in the repeat runs, not every such curve was filed as active; the % refers to the signal ratio)
# Summary of the method: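 p53RE-bla beta-lactamase reporter cells rested 5 h at 37 C/5% CO2, then received compounds in DMSO by pin transfer and were incubated 16 h at 37 C. LiveBLAzer B/G FRET substrate was loaded for 2 h at room temperature before fluorescence reading.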
# [11] = target: 5-hydroxytryptamine receptor 2A (Homo sapiens) (UniProt P28223); test: 5-hydroxytryptamine receptor 2A (HTR2A) small molecule antagonists, cell-based qHTS assay (AID 1963586); also: nearly all actives have a fitted effect of over 45% in size
# Sequence of 5-hydroxytryptamine receptor 2A (Homo sapiens) (P28223 whole entry, looked up): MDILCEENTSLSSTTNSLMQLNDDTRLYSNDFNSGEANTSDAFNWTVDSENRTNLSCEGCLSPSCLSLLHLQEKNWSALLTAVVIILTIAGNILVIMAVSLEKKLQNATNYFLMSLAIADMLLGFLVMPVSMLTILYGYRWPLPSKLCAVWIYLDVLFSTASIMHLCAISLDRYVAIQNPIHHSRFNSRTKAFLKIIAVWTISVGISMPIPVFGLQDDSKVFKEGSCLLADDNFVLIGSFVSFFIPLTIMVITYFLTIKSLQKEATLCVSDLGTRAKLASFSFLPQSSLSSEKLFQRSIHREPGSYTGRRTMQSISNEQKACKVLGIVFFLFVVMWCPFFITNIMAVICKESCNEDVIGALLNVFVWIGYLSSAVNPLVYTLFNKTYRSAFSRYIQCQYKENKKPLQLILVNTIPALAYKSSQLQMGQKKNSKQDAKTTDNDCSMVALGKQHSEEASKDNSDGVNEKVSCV
# Summary of the method: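 Antagonist-mode intracellular calcium assay: DOI (4 nM) added after 5 min compound pre-incubation at room temperature to dye-loaded HTR2A-CHO cells. Fluorescence followed for 3 min, sampled every second.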
# [12] = target: 5-hydroxytryptamine receptor 2A (Homo sapiens) (UniProt P28223); test: 5-hydroxytryptamine receptor 2A (HTR2A) small molecule agonists, cell-based qHTS assay (AID 1963587); also: nearly all actives have a fitted effect of over 30% in size; also: potency is read from the fitted curve at half-maximal effect
# Summary of the method: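 Kinetic calcium-flux fluorescence (2 min, 1 sec intervals) after compound addition in agonist mode. HTR2A-CHO cells were cultured 18 h, then dye-loaded 1 h at 37 C.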
# [13] = target: Muscarinic acetylcholine receptor M1 (Homo sapiens) (UniProt P11229); test: Cholinergic receptor muscarinic 1 (CHRM1) small molecule antagonists, cell-based qHTS assay (AID 1963588); also: nearly all actives have a fitted effect of over 40% in size
# Sequence of Muscarinic acetylcholine receptor M1 (Homo sapiens) (P11229 whole entry, looked up): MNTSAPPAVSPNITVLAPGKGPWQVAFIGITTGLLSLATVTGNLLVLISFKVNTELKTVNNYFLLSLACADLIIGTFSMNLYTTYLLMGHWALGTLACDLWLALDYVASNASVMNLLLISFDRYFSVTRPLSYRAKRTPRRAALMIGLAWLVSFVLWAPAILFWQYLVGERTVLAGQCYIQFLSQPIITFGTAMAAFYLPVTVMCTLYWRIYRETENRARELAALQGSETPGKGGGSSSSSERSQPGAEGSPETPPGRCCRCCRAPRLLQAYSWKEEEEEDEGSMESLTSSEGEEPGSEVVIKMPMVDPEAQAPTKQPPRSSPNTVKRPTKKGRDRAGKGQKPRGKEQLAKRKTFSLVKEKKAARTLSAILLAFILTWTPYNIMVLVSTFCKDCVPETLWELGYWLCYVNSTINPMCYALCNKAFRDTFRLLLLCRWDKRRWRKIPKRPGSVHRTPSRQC
# Summary of the method: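 CHRM1-CHO calcium-flux assay, antagonist mode. Cells were seeded 18 h, dye-loaded 1 h at 37 C and given compound for 5 min at RT, then acetylcholine was added at 50nM. FDSS fluorescence was read 3 min; 15 concentrations, three runs.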
# [14] = target: Muscarinic acetylcholine receptor M1 (Homo sapiens) (UniProt P11229); test: Cholinergic receptor muscarinic 1 (CHRM1) small molecule agonists, cell-based qHTS assay (AID 1963589); also: nearly all actives have a fitted effect of over 35% in size
# Summary of the method: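 CHO cells stably expressing human CHRM1, seeded 18 h at 37 C/5% CO2, dye-loaded 1 h at 37 C, then given compound in agonist mode; intracellular calcium fluorescence read kinetically at 1 s intervals. Fifteen concentrations, three independent runs.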
# [15] = target: Beta-2 adrenergic receptor (Homo sapiens) (UniProt P07550); test: Adrenergic beta2 receptor (ADRB2) small molecule antagonists, cell-based qHTS assay (AID 1963592); also: series mostly up to about 92 µM; nearly all actives have a fitted effect of over 50% in size
# Sequence of Beta-2 adrenergic receptor (Homo sapiens) (P07550 whole entry, looked up): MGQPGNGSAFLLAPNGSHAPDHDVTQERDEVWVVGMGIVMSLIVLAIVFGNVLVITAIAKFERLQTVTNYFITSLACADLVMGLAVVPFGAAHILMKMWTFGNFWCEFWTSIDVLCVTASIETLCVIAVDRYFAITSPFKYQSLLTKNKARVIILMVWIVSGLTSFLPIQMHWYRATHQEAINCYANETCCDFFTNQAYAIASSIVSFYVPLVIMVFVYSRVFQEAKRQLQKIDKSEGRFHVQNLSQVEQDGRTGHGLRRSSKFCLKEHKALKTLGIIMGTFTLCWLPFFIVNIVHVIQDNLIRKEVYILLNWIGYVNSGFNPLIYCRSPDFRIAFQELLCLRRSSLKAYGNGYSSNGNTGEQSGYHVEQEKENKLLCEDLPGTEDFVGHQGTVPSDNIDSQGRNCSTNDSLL
# Summary of the method: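 Cells (CHO, stable ADRB2 overexpression) incubated 18-20hr at 37C; compounds added from DMSO; agonist mix (1nM isoproterenol, 100uM IBMX, 25uM Ro-20-1724) added; 0.5hr RT; d2-cAMP and anti-cAMP-cryptate added; 1hr RT; 665/615 nm read.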
# [16] = target: D(2) dopamine receptor (Homo sapiens) (UniProt P14416); test: Dopamine D2 receptor (DRD2) small molecule agonists, cell-based qHTS assay (AID 1963594); also: nearly all actives have a fitted effect of over 35% in size
# Sequence of D(2) dopamine receptor (Homo sapiens) (P14416 whole entry, looked up): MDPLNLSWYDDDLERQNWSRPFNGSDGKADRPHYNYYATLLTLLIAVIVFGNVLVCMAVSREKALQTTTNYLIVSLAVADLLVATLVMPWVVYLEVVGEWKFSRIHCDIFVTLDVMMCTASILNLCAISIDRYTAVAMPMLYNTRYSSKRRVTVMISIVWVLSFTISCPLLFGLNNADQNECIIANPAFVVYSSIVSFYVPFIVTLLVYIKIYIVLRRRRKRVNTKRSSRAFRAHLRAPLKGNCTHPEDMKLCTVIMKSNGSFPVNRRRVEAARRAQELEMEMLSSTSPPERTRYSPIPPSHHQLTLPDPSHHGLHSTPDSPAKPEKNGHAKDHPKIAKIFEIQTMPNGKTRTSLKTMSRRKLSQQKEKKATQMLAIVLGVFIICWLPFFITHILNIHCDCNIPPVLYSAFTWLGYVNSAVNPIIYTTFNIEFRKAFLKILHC
# Summary of the method: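 cAMP accumulation in DRD2-HEK293 cells measured by HTRF after 1 h detection; compounds added 10 min before NKH477 (200nM […]) forskolin-analogue stimulation, 30 min at room temperature, with Ro20-1724 present at 0.1 mM final.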
# [17] = target: D(2) dopamine receptor (Homo sapiens) (UniProt P14416); test: Dopamine D2 receptor (DRD2) small molecule antagonists, cell-based qHTS assay (AID 1963595; active = well fitted inhibition curve with a large enough effect in the signal ratio in the repeat runs, with a control signal flat; the % refers to the signal ratio)
# Summary of the method: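 Cells were plated and grown for 24 h at 37 °C. Ro20-1724 (0.1 mM final) went in first, then compound for 10 min. NKH477 (200 nM) with quinpirole (12 nM) followed for 30 min at RT, then HTRF detection reagents for 1 h.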
# [18] = cAMP Responsive Elements (CRE) small molecule agonists, cell-based qHTS assay (AID 1963590)
# Summary of the method: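 CRE-bla HEK 293T cells in DMEM with 10% dialyzed FBS, NEAA, pyruvate and 25 mM HEPES were plated 18 h at 37 C/5% CO2, then exposed to compounds in DMSO for 3 h before LiveBLAzer B/G FRET substrate addition.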
# [19] = cAMP Responsive Elements (CRE) small molecule antagonists, cell-based qHTS assay (AID 1963591; active = well fitted inhibition curve with a large enough effect in the signal ratio in the repeat runs, not every such curve was filed as active; the % refers to the signal ratio)
# Summary of the method: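 CRE-bla HEK293T cells were plated 18 h at 37 °C/5% CO2, pinned with compound in DMSO, then stimulated with NKH477 at 0.25 uM final for 3 h. LiveBLAzer B/G FRET substrate was added and plates incubated 2 h at room temperature.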
# [20] = p53 small molecule agonists, cell-based qHTS assay with rat liver microsomes: qHTS cell viability counter screen (AID 1963580); also: nearly all actives have a fitted effect of over 45% in size
# Summary of the method: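 HCT-116 p53RE-bla, 4,000 cells/well, 5 h pre-incubation; cpd + rat liver microsomes 0.5 mg/mL + NADPH 0.5 mg/mL (final); 16 h, 37 C; CellTiter-Glo, 30 min RT; luminescence.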
smiles,measurement,setting,value
Nc1ccc(C(=O)OCCCOC(=O)c2ccc(N)cc2)cc1,Potency,[1],inactive
same,Potency,[2],inactive
same,Potency,[3],inactive
same,outcome,[4],inactive
same,outcome,[5],inactive
same,Potency,[6],inactive
same,Potency,[7],inactive
same,Potency,[8],inactive
same,Potency,[9],inactive
same,Potency,[10],inactive
same,Potency,[11],inactive
same,Potency,[12],inactive
same,Potency,[13],inactive
same,Potency,[14],inactive
same,Potency,[15],inactive
same,Potency,[16],inactive
same,Potency,[17],inactive
CC1(C)S[C@@H]2[C@H](NC(=O)Cc3ccccc3)C(=O)N2[C@H]1C(=O)O (tested in a mixture with another compound),Potency,[1],inactive
same,Potency,[2],inactive
same,Potency,[3],inactive
same,outcome,[4],inactive
same,outcome,[5],inactive
same,Potency,[6],inactive
same,Potency,[7],inactive
same,Potency,[8],inactive
same,Potency,[9],inactive
same,Potency,[10],inactive
same,Potency,[18],inactive
same,Potency,[19],inactive
same,Potency,[15],inactive
same,Potency,[16],inactive
same,Potency,[17],inactive
CCOC(=O)COc1cc(-n2ncc(C(F)(F)F)c(C)c2=O)c(F)cc1Cl,Potency,[1],inactive
same,Potency,[2],inactive
same,Potency,[3],inactive
same,outcome,[4],inactive
same,outcome,[5],inactive
same,Potency,[6],inactive
same,Potency,[7],inactive
same,Potency,[8],inactive
same,Potency,[9],inactive
same,Potency,[10],inactive
same,Potency,[11],inactive
same,Potency,[12],inactive
same,Potency,[13],inactive
same,Potency,[14],inactive
same,Potency,[15],inactive
same,Potency,[16],inactive
same,Potency,[17],inactive
C=CC(=C)CC/C=C(\C)CCC=C(C)C,"activity change, negative = cytotoxicity",[1],-0.584% [at 19 µM]
same,"activity, positive = activation",[2],7.55% [at 19 µM]
same,activity change,[3],"1.61% [at 11.8 µM, active compounds read high]"
same,activation,[4],5.69% [at 15.8 µM]
same,activation,[5],-1.2% [at 11.8 µM]
same,activation,[6],-0.261% [at 13.5 µM]
same,activation,[7],0.56% [at 13.6 µM]
same,"activity change, negative = cytotoxicity",[8],1.39% [at 13.5 µM]
same,"activity change, negative = cytotoxicity",[9],2.84% [at 13.5 µM]
same,activation,[10],-2.41% [at 13.5 µM]
same,"activity, negative = inhibition",[11],22.2% [at 12.7 µM]
same,activation,[12],6.61% [at 15.9 µM]
same,"activity, negative = inhibition",[13],-6.65% [at 12.6 µM]
same,activation,[18],0.237% [at 19 µM]
same,"activity change, negative = inhibition",[19],1.53% [at 18.9 µM]
same,activation,[16],-0.761% [at 19 µM]
same,"activity change, negative = inhibition",[17],-0.805% [at 18.9 µM]
COc1ccc(C(=O)Nc2ccccc2)cc1[N+](=O)[O-],Potency,[1],inactive
same,Potency,[2],inactive
same,Potency,[3],inactive
same,outcome,[4],inactive
same,outcome,[5],inactive
same,Potency,[6],inactive
same,Potency,[7],inactive
same,Potency,[8],inactive
same,Potency,[9],inactive
same,Potency,[10],inactive
same,Potency,[12],inactive
same,Potency,[13],inactive
same,Potency,[14],inactive
same,Potency,[15],inactive
same,Potency,[16],inactive
same,Potency,[17],inactive
CCCCCCCCCC#N,Potency,[1],inactive
same,Potency,[2],68.2 µM (active)
same,Potency,[3],inactive
same,outcome,[4],inactive
same,outcome,[5],inactive
same,Potency,[6],inactive
same,Potency,[7],inactive
same,Potency,[8],11.4 µM (active)
same,Potency,[9],inactive
same,Potency,[11],inactive
same,Potency,[12],inactive
same,Potency,[13],inactive
same,Potency,[18],inactive
same,Potency,[19],inactive
same,Potency,[15],inactive
same,Potency,[16],inactive
same,Potency,[17],inactive
CC(C)(C)C1=CC(=O)C(C(C)(C)C)=CC1=O,Potency,[1],inactive
same,Potency,[2],26.6 µM (active)
same,Potency,[3],inactive
same,outcome,[4],inactive
same,outcome,[5],inactive
same,Potency,[6],inactive
same,Potency,[7],inactive
same,Potency,[20],inactive
same,Potency,[9],inactive
same,Potency,[10],inactive
same,Potency,[11],inactive
same,Potency,[12],3.79 µM (active)
same,Potency,[13],inactive
same,Potency,[14],inactive
same,Potency,[18],inactive
same,Potency,[19],inactive
same,Potency,[15],inactive
same,Potency,[16],inactive
same,Potency,[17],inactive
